# Measured values taken from PubChem BioAssay AID2071 (Sanford-Burnham Center for Chemical Genomics, 2009).
# The campaign covered roughly 280,000 compounds. About 1,700 (0.61%) were called active. Rule as the data show it: active = inhibition mostly above about 24% (no sharp cut-off); inactive = mostly below about 32%. This excerpt belongs to a sample that is enriched for actives.
# Assay: NALP1 inflammasome inhibitors in reconstituted yeast, colorimetric, S. cerevisiae, triplicate retest (AID 2071)
# Conditions: S. cerevisiae NALP1/ASC/caspase-1 growth, X-gal OD620, 72 h, stronger effect = higher value
smiles,measurement,setting,value
COc1ccc(S(=O)(=O)Nc2ccc(S(=O)(=O)N3CCCCC3)cc2)cc1OC,inhibition,at 10 µM unless noted,22.8% (inactive)
CNS(=O)(=O)c1ccc(NC(=O)Nc2ccc3c(c2)OCO3)cc1,inhibition,at 10 µM unless noted,-4.3% (inactive)
COc1ccc(S(=O)(=O)Nc2ccc3c(c2)OCO3)cc1Cl,inhibition,at 10 µM unless noted,27.9% (active)
Cc1cc(N=Nc2ccc3ccccc3c2)ccc1O,inhibition,at 10 µM unless noted,1.2% (inactive)
CC[C@]1(c2ccccc2OC)C(=O)N(C(=O)OC)N1C(=O)OC,inhibition,at 10 µM unless noted,34.1% (inactive)
CCOC(=O)C1(Cc2ccccc2C)CCCN(C(=O)CN2C(=O)CSC2=O)C1 (configuration not stated),inhibition,at 10 µM unless noted,20% (inactive)
O=C(NC(=S)N1CCCCC1c1cccnc1)c1ccccc1 (configuration not stated),inhibition,at 10 µM unless noted,-18% (inactive)
CCn1c(=N)n(CC(=O)c2cccc(OC)c2)c2ccccc21,inhibition,at 10 µM unless noted,31.5% (active)
CCCn1c(=N)n(CC(=O)c2ccc(Cl)c(Cl)c2)c2ccccc21,inhibition,at 10 µM unless noted,23.1% (inactive)
COc1ccc2cc(C(=O)O)n(CC(=O)c3ccccc3)c2c1,inhibition,at 10 µM unless noted,14% (inactive)
Cc1cccc(NC(=O)C2CCN(C(=O)NC3CCCCC3)CC2)c1,inhibition,at 10 µM unless noted,3.7% (inactive)
O=C(Nc1cccc2c1CCCC2)C1CCN(C(=O)NC2CCCCC2)CC1,inhibition,at 10 µM unless noted,-14.2% (inactive)
Cc1ccccc1NC(=O)C1CCN(C(=O)NC2CCCCC2)CC1,inhibition,at 10 µM unless noted,40.8% (active)
O=S(=O)(Oc1ccccc1C(=S)N1CCOCC1)c1ccc(Cl)cc1,inhibition,at 10 µM unless noted,1.2% (inactive)
Cc1ccc(OCc2cc(C(=O)N(C)CCn3ccnc3C)no2)cc1C,inhibition,at 10 µM unless noted,5.1% (inactive)
COc1cccc(C2SCC(=O)N2c2cccc(C)c2)c1OC (configuration not stated),inhibition,at 10 µM unless noted,9.2% (inactive)
COc1ccc(N2C(=O)CNC2=S)cc1,inhibition,at 10 µM unless noted,-21.9% (inactive)
CCOc1cccc(/C=N/N2C(=O)CSC2=S)c1O,inhibition,at 10 µM unless noted,-14.2% (inactive)
O=C1CSC(=S)N1c1ccc(O)cc1,inhibition,at 10 µM,76.7% (active)
same,inhibition,"triplicate retest, at 20 µM",95.9%
COc1ccc(CCN=C2SCC(=O)N2C)cc1OC,inhibition,at 10 µM unless noted,2.2% (inactive)
O=C1CSC(=S)N1c1ccc(Cl)c(Cl)c1,inhibition,at 10 µM unless noted,44.2% (active)
Cc1cc(=O)cc(C)n1-c1ccc(Cl)c(Cl)c1,inhibition,at 10 µM unless noted,-5.9% (inactive)
COc1cc(N2C(=O)CSC2=S)cc(OC)c1OC,inhibition,at 10 µM,52.7% (active)
same,inhibition,"triplicate retest, at 20 µM",57.6%
CC(C)N1C(=S)SC(C)(C)C1n1oc(=O)n(-c2ccc(Cl)c(Cl)c2)c1=O (configuration not stated),inhibition,at 10 µM unless noted,0.9% (inactive)
Cc1cccc(Nc2nc(-c3ccccc3)cs2)n1,inhibition,at 10 µM unless noted,19.1% (inactive)
CCOc1ccccc1NC(=S)N1CCN(c2cccc(C)c2C)CC1,inhibition,at 10 µM unless noted,4.9% (inactive)
CC(C)c1ccc2oc(=O)cc(CN3CCN(Cc4ccccc4)CC3)c2c1,inhibition,at 10 µM unless noted,8.7% (inactive)
Cc1cc(Cl)nc(NC(=O)Nc2cccc(Cl)c2)n1,inhibition,at 10 µM unless noted,22.5% (inactive)
O=c1c(-c2cccc(Cl)c2)c[nH]n1-c1ccccc1,inhibition,at 10 µM unless noted,17% (inactive)
CCCn1c(C(C)Nc2nc(-c3ccc(C)cc3)cs2)nc2cc(Cl)c(N3CCCCC3)cc21 (configuration not stated),inhibition,at 10 µM unless noted,14.5% (inactive)
Cn1c(CC(=O)Nc2ccccc2)nnc1SCC(=O)c1ccccc1,inhibition,at 10 µM unless noted,9.9% (inactive)
Cn1c(CSCC(=O)Nc2ccccc2)nnc1SCc1ccccc1,inhibition,at 10 µM unless noted,38.6% (active)
O=C(CSCc1ccccc1)Nc1ccccc1,inhibition,at 10 µM unless noted,8.9% (inactive)
CCOC(=O)Nc1ccc2c(c1)N(C(=O)CCCl)c1ccccc1[S@]2=O,inhibition,at 10 µM unless noted,8.9% (inactive)
O=C(CCCN1C(=O)/C(=C/c2cccs2)SC1=S)Nc1ccc(O)cc1,inhibition,at 10 µM unless noted,5% (inactive)
Cc1cccc(C)c1NC(=O)C(Cl)C(=O)c1ccccc1 (configuration not stated),inhibition,at 10 µM,50.4% (active)
same,inhibition,"triplicate retest, at 20 µM",80.1%
Cc1cccc(C)c1NC(=O)N1CC(C)OC(C)C1 (configuration not stated),inhibition,at 10 µM unless noted,5.2% (inactive)
Cc1cccc(C)c1NC(=O)C(c1ccccc1)N1CC(=O)Nc2ccccc21 (configuration not stated),inhibition,at 10 µM unless noted,19.2% (inactive)
CCc1ccc(NC(=O)COC(=O)c2cccs2)cc1,inhibition,at 10 µM unless noted,8.1% (inactive)
Cn1c(CCN2CCCCCC2)nc2cc(NC(=O)Nc3ccccc3)ccc21,inhibition,at 10 µM unless noted,19.6% (inactive)
Cc1nc2cc(NCc3cccs3)ccc2n1C,inhibition,at 10 µM unless noted,1.9% (inactive)
Cc1nc2cc(NC(=O)NC3CC3)ccc2n1C,inhibition,at 10 µM unless noted,29.1% (active)
CCCOC1CCCN(C(=O)c2cc(COc3cncc(Cl)c3)on2)C1 (configuration not stated),inhibition,at 10 µM unless noted,-85.7% (inactive)
Cc1ccc(C)c(N2CCN(C(=O)CCCCCn3c(=S)[nH]c4ccc(N5CCOCC5)cc4c3=O)CC2)c1,inhibition,at 10 µM unless noted,-12.8% (inactive)
CCOc1ccc(NC(=O)CCCCCN2C(=O)[C@@H]3Cc4ccccc4CN3C2=O)cc1,inhibition,at 10 µM unless noted,12.6% (inactive)
Cc1ccc(Cn2c(C)c3cnn(CC(=O)NCc4ccccn4)c(=O)c3c2C)cc1,inhibition,at 10 µM unless noted,-2.5% (inactive)
Cc1[nH]c2ccccc2c1/C=C(/C#N)C(=O)NC(C)C,inhibition,at 10 µM unless noted,0.1% (inactive)
CNC(=O)/C(C#N)=C/c1c(F)cccc1Cl,inhibition,at 10 µM unless noted,46.8% (active)
N#C/C(=C\c1ccccc1C(F)(F)F)C(=O)Nc1ccccc1F,inhibition,at 10 µM unless noted,40.5% (inactive)
O=C(Nc1cccc2cccnc12)c1cccc(N2C(=O)CCC2=O)c1,inhibition,at 10 µM unless noted,15.2% (inactive)
N#Cc1ccc(C(=O)Nc2cccc3cccnc23)c(F)c1,inhibition,at 10 µM unless noted,40% (active)
O=C(Nc1cccc2cccnc12)c1cccc(Cl)c1,inhibition,at 10 µM unless noted,0.8% (inactive)
O=Cc1c(Nc2ccccc2Cl)nc2ccccn2c1=O,inhibition,at 10 µM unless noted,13.8% (inactive)
Cc1ccc(CCn2c3c(c4ccccc42)CN(C)CC3)cn1,inhibition,at 10 µM unless noted,39.6% (active)
COc1cc(Br)c(-c2sc(Nc3ccccc3)n[n+]2-c2ccccc2)cc1OC,inhibition,at 10 µM unless noted,-1.9% (inactive)
Cc1ccccc1Nc1nc(-c2cccnc2)cs1,inhibition,at 10 µM unless noted,16.4% (inactive)
COc1nnc(-c2ccc(C)c(S(=O)(=O)N(C)C)c2)c2ccccc12,inhibition,at 10 µM unless noted,17.5% (inactive)
Cc1ccc(Nc2nnc(SCC(=O)c3cc4ccccc4o3)s2)cc1C,inhibition,at 10 µM unless noted,5% (inactive)
CCc1ccc(Nc2nnc(SCC(=O)c3ccc4c(c3)NC(=O)CO4)s2)cc1,inhibition,at 10 µM unless noted,39.5% (active)
CCCc1nc2ccccc2c(C(=O)OCC(=O)c2ccc3c(c2)NC(=O)CO3)c1CC,inhibition,at 10 µM unless noted,-1.4% (inactive)
COc1ccc(C(=O)/C=C/c2cccnc2)c(OC)c1,inhibition,at 10 µM unless noted,-90.5% (inactive)
COc1ccc(O)c(/C=N/N=C/c2cccc([N+](=O)[O-])c2)c1,inhibition,at 10 µM unless noted,14.9% (inactive)
Cc1ccc(O)c(CNc2nc3ccccc3[nH]2)c1,inhibition,at 10 µM unless noted,10.8% (inactive)
COCC1CCN(C(=O)C2CCC(=O)N(Cc3cccc(C(F)(F)F)c3)C2)CC1 (configuration not stated),inhibition,at 10 µM unless noted,2.8% (inactive)
COc1ccc(Cl)cc1NC(=O)CN1CCN(C(=O)N2CCOCC2)CC1,inhibition,at 10 µM unless noted,5.1% (inactive)
Nc1c(C(=O)NCc2ccccc2)nnn1Cc1cccc(Cl)c1,inhibition,at 10 µM unless noted,7% (inactive)
CC(C)CC(=O)N1CCN(Cc2cccc(Cl)c2)CC1,inhibition,at 10 µM unless noted,10.5% (inactive)
Clc1cccc(CN2COc3c(cc(Cl)c4cccnc34)C2)c1,inhibition,at 10 µM unless noted,125% (active)
CCC(NC(=O)c1cc(COc2ccc(F)c(F)c2)on1)c1ccncc1 (configuration not stated),inhibition,at 10 µM unless noted,0.6% (inactive)
Cc1ccc(NS(=O)(=O)c2ccc(-c3coc(C)n3)cc2)c(C)c1,inhibition,at 10 µM unless noted,3.2% (inactive)
O=C(CSCC(=O)Nc1cccc([N+](=O)[O-])c1)Nc1ccccc1,inhibition,at 10 µM unless noted,27.6% (inactive)
COC(=O)/C=C\C(=O)Nc1cccc([N+](=O)[O-])c1,inhibition,at 10 µM,108% (active)
same,inhibition,"triplicate retest, at 20 µM",116%
COc1cccc(CNC(=O)CCCC(=O)Nc2cccc([N+](=O)[O-])c2)c1,inhibition,at 10 µM unless noted,-4.2% (inactive)
O=S1(=O)CCOC[C@H](CC2CCCCC2)N1Cc1ccc(F)cc1,inhibition,at 10 µM unless noted,22.6% (inactive)
C/C(=N\NC(=O)C1(C)CC1(Br)Br)c1ccc(C)cc1C (configuration not stated),inhibition,at 10 µM unless noted,-0.3% (inactive)
O=C(COc1ccc(Cl)cc1)N1CCN(c2cccc(C(F)(F)F)c2)CC1,inhibition,at 10 µM unless noted,-4.3% (inactive)
CCC(=O)c1ccc(OCC(O)CN2CCN(c3cccc(C(F)(F)F)c3)CC2)cc1 (configuration not stated),inhibition,at 10 µM,52.2% (active)
same,inhibition,"triplicate retest, at 20 µM",65.2%
CCC(=O)c1ccc(OCC(O)CN2CC(C)OC(C)C2)cc1 (configuration not stated),inhibition,at 10 µM unless noted,0.7% (inactive)
COc1ccc(S(=O)(=O)N2CCOC2CNC(=O)C(=O)NCc2ccncc2)cc1C (configuration not stated),inhibition,at 10 µM unless noted,0.1% (inactive)
CCC(=O)c1cn(CCOc2ccccc2OC)c2ccccc12,inhibition,at 10 µM unless noted,14.8% (inactive)
Cc1csc(=NC(=O)c2ccccc2)n1CCO,inhibition,at 10 µM unless noted,2.4% (inactive)
Cc1csc(=Nc2ccccc2)n1CCO,inhibition,at 10 µM unless noted,26.1% (inactive)
OCCn1c(-c2ccccc2)csc1=Nc1ccccc1,inhibition,at 10 µM unless noted,50.3% (active)
O=C(NCCCN1CCOCC1)c1cc(-c2ccccc2F)no1,inhibition,at 10 µM unless noted,20.9% (inactive)
C[N+](C)(C)CCNC(=O)c1cc[n+](Cc2ccccc2)c(/C=N/O)c1,inhibition,at 10 µM unless noted,6.7% (inactive)
O=C(NC1CCCC1)c1cc(-c2ccccc2)on1,inhibition,at 10 µM unless noted,15.4% (inactive)
CC(=O)C(C)n1cnc2scc(-c3ccc(C)cc3)c2c1=O (configuration not stated),inhibition,at 10 µM unless noted,-5% (inactive)
C/C(=N\NC(=O)COc1ccc(C)cc1[N+](=O)[O-])c1ccc2c(c1)OCCO2,inhibition,at 10 µM unless noted,12% (inactive)
CCOc1ccc(NS(=O)(=O)c2ccc(OCC(=O)NCCCOC)cc2)cc1,inhibition,at 10 µM unless noted,-2.5% (inactive)
COCCCNC(=O)COc1cc(C)c(Cl)c(C)c1,inhibition,at 10 µM unless noted,33.8% (active)
COCCNC(=O)COc1ccccc1C,inhibition,at 10 µM unless noted,6.3% (inactive)
CCSc1nsc(NC(=O)Nc2ccccc2OC)n1,inhibition,at 10 µM unless noted,18.6% (inactive)
COc1ccc(C(CCNCc2ccccc2F)c2ccc(F)cc2)cc1 (configuration not stated),inhibition,at 10 µM,46.5% (active)
same,inhibition,"triplicate retest, at 20 µM",74.4%
COc1ccc(CC(=O)NC(C)CCc2ccccc2)cc1 (configuration not stated),inhibition,at 10 µM unless noted,7.9% (inactive)
COc1cccc(CNCCc2c[nH]c3ccccc23)c1OCc1ccccc1F,inhibition,at 10 µM unless noted,-3.7% (inactive)
CCCCNC(=O)C1CCC(=O)N1CCc1ccccc1 (configuration not stated),inhibition,at 10 µM unless noted,-0.8% (inactive)
CCCCNC(=O)C1CCCNC1=O (configuration not stated),inhibition,at 10 µM unless noted,42.8% (active)
CCCOc1ccc(NC(=O)C2CCCNC2=O)cc1 (configuration not stated),inhibition,at 10 µM unless noted,7.4% (inactive)
O=[N+]([O-])c1ccc(NC(=S)N2CCN(c3ccccn3)CC2)cc1,inhibition,at 10 µM unless noted,9.2% (inactive)
CC(=O)N1c2ccc(S(=O)(=O)N3CCCC(C(=O)NCc4ccc(Cl)cc4)C3)cc2CC1C (configuration not stated),inhibition,at 10 µM unless noted,-3.9% (inactive)
COc1ccccc1NC(=O)C1CCN(C(=O)c2ccc(C(C)(C)C)cc2)CC1,inhibition,at 10 µM unless noted,3.2% (inactive)
